Sampled rows, rich in hits. Any-hit rate of the full collection: about 4%.
Peg3 promoter: Peg3 promoter-driven luciferase inhibitors, primary screen, cell-based, HeLa, luciferase luminescence; hit rate 1.7% among 360,000; inhibition, % at 20 µM; AID 588405, 2011; HeLa PEG-Prom luciferase reporter, overnight;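 active = inhibition of at least 50% at 20 µM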
TROY signal inh: inhibitors of TROY-driven NF-kB signaling, primary screen, Q293 LMP1-TROYcd cells, NF-kB luciferase, uHTS; Q293 LMP1-TROYcd NF-kB luciferase reporter, 4 h; inhibition, % at 10 µM; hit rate 0.98% among 360,000;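 active = compounds whose plate-normalised and pattern-corrected inhibition of the luciferase reporter signal at the single screening dose is 50% or more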
TWEAK-Fn14 inh: inhibitors of TWEAK-Fn14 signaling, primary screen, luciferase reporter cells, uHTS. TWEAK-stimulated Fn14 reporter cells, luciferase luminescence, 8 h. inhibition, % at 10 µM. hit rate 2% among 360,000; in the data active = inhibition above about 50%
MITF TRPM1 inh: inhibitors of MITF-dependent TRPM1 promoter reporter, primary screen, cell-based, SK-MEL-5, single point, luciferase; SK-MEL-5 TRPM1 promoter luciferase, 24 h; inhibition, % at 12.5 µM; hit rate 0.83% among 330,000;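 active = mean inhibition across replicates of 60% or more, whatever share of single replicates reaches that level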
LMP1 NFkB inh: EBV LMP1-driven NF-kappaB luciferase reporter inhibitors, primary screen, cell-based, luminescence, single point; LMP1-induced NF-kappaB luciferase reporter cells; hit rate 0.69% among 350,000; inhibition, % at 12.5 µM; AID 504558, 2011; in the data active = inhibition above about 41%
HIF-2a block: HIF-2a reporter inhibitors, primary screen, luminescence, 786-0 RCC cells; AID 624352, 2012; hit rate 0.72% among 360,000; inhibition, % at 18.8 µM; 786-0 RCC cells HIF-2a reporter, luciferase luminescence, overnight;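 active = inhibition of the luminescence signal of 40% or more relative to plate controls, in a single-dose primary screen at 18.75 µM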
Of the large screens only hits and unclear results are named; the others gave an inactive call.

Cc1[nH]c2nc3ccccc3n2c(=O)c1CCC(C)C	none
COC(=O)c1cccc2c1-c1ccccc1/C2=N/O	TROY signal inh 56.1, TWEAK-Fn14 inh 82.9, LMP1 NFkB inh 43.8
CCCCCn1nnnc1-c1nc2cc(C)c(C)cc2[nH]c1=O	none (no result: Peg3 promoter, MITF TRPM1 inh, LMP1 NFkB inh)
COc1ccccc1-c1sc2cc3c(cc2c1C#Cc1cncn1C)OCO3	none
CC(=O)c1ccc(/C=C/c2nc3ccccc3n2C)o1	none (no result: MITF TRPM1 inh, LMP1 NFkB inh)
CC(=O)Nc1cc(-c2cccc(N)c2)cn2c(-c3ccccc3)cnc12	none (no result: MITF TRPM1 inh, LMP1 NFkB inh)
COc1cccc(C(=O)N2C(C(C)C)COc3cc(Br)ccc3S2(=O)=O)c1 (stereo not given)	none (no result: MITF TRPM1 inh)
COc1ccc(/C=C/C(=O)OCC(=O)NC(C)CCc2ccccc2)cc1OC (stereo not given)	none
Cc1cccc2c3nc4ccccc4nc3n(CCCN3C(=O)c4ccccc4C3=O)c12	TWEAK-Fn14 inh 71.0
COc1ccccc1C(=O)O/N=C(\N)c1ccccn1	TROY signal inh 55, TWEAK-Fn14 inh 74
COc1ccc(NS(=O)(=O)c2ccc(C(=O)N3CCC(C)CC3)cc2)cc1	none
CCCCCOC(=O)C1=C(C)NC(=O)NC1c1ccc(OC)cc1 (stereo not given)	TWEAK-Fn14 inh 70
O=C(Nc1ccncc1)c1ccc(Cl)c(S(=O)(=O)N2CCCC2)c1	none
COc1ccc(-c2cn[nH]c2-c2ccc(OCc3ccc([N+](=O)[O-])cc3)cc2O)cc1	TWEAK-Fn14 inh 78
NC(Cc1ccc(Cl)cc1)c1csc(NC(=O)Nc2ccccc2-c2ccccc2)n1 (stereo not given)	Peg3 promoter 89.6 (no result: MITF TRPM1 inh, LMP1 NFkB inh)
Cc1ccc(Nc2nc3ccc(Cl)cc3n3cnnc23)cc1F	none
COCCNC(=O)C1Cc2c(ccc3ccccc23)O1 (stereo not given)	none
COC(=O)C1=C(C)N(CCCC(=O)O)C(=O)NC1c1cccc(Cl)c1Cl (stereo not given)	LMP1 NFkB inh 51
CSc1ccc(Cn2c(C)c(C(=O)NCc3ccc(Cl)c(Cl)c3)sc2=O)cc1	none (no result: MITF TRPM1 inh, LMP1 NFkB inh)
CC(C)C(=O)Nc1cccc(NC(=O)c2ccc(Cl)cc2Cl)c1	TROY signal inh 56.0
O=S1(=O)CC(N2CCCCC2)C(N2CCCCC2)C1 (stereo not given)	LMP1 NFkB inh 51
O=C(Nc1cccc(S(=O)(=O)Nc2ccccc2Cl)c1)c1ccc(Cl)nc1	TWEAK-Fn14 inh 63
COc1ccc(NC(=O)/C(Cl)=C(/Cl)S(=O)Cc2ccccc2)cn1 (stereo not given)	Peg3 promoter 104.6, TROY signal inh 63.0, TWEAK-Fn14 inh 97.8, MITF TRPM1 inh 103.8, LMP1 NFkB inh 83.1, HIF-2a block 93.9
O=C1C(c2ccccc2)=[N+]([O-])c2ccccc21	Peg3 promoter 88.1
Clc1nc(-c2ccccc2)c2ccccc2n1	none
CC(C)Oc1ccc(CN2CCC(n3nccc3NC(=O)CCc3ccccc3)CC2)cc1	none
Cn1c(/C=C/c2ccccc2)nc2ccccc21	TWEAK-Fn14 inh 83, LMP1 NFkB inh 47
COc1ccc(NS(=O)(=O)c2cc(-c3cnc(C4CC4)o3)ccc2C)cc1	none
CCCc1c(C(=O)Nc2ccc(C(F)(F)F)cc2)cnn1-c1ccccc1	LMP1 NFkB inh 62
CSCC[C@@H](C(=O)Nc1ccc2c(c1)OCCO2)N1Cc2ccccc2C1=O	none (no result: MITF TRPM1 inh)
COC(=O)c1c(O)ccc(Oc2ccccc2)c1C(=O)OC	LMP1 NFkB inh 47
Cc1cc[n+](CC(=O)c2cc3ccccc3oc2=O)cc1	TROY signal inh 52.4
Cc1ccc2[nH]c3c(=O)n(CCN4CCOCC4)cnc3c2c1	none
O=C(NCc1ccccc1)C(=O)Nc1nc(C23CC4CC(CC(C4)C2)C3)cs1	none
CC1CCN(C(=O)c2cc(-c3ccc4c(c3)OCO4)on2)CC1	TWEAK-Fn14 inh 53.5
COc1ccccc1/C(O)=C(\C#N)c1nc2ccccc2[nH]1	none
O=c1c2cc3c(cc2[nH]c(=S)n1CCN1CCOCC1)OCO3	TROY signal inh 77.9
COc1ccccc1OCCC(=O)OCC(=O)NCc1ccc(F)cc1	LMP1 NFkB inh 69
Cc1cccc(C(=O)N2[C@@H](C(C)C)COc3cc(Br)ccc3S2(=O)=O)c1	Peg3 promoter 57
COc1ccc(Nc2nnc(SCC(=O)/C=C3/N(C)c4ccccc4C3(C)C)s2)cc1	TWEAK-Fn14 inh 71
COc1ccc(C(=O)NCCSc2ccccc2)cc1	TWEAK-Fn14 inh 61
COc1ccc(NC(=O)N2CCC(c3nc4ccccc4[nH]3)CC2)cc1	none
CN(C)CCNC(=O)c1cccc(-c2cnc3c(NC=O)cc(-c4ccc(S(C)(=O)=O)cc4)cn23)c1	none (no result: MITF TRPM1 inh, LMP1 NFkB inh)
O=C(O)C(=O)Nc1ncn[nH]1	none (no result: MITF TRPM1 inh)
Oc1ccc(Nc2ccnc3cc(Cl)ccc23)cc1	none
O=C(Nc1ccccc1)c1ccc2c(c1)CCN2S(=O)(=O)c1ccccc1	none
O=C1c2ccccc2C(c2nnnn2-c2ccc3c(c2)OCCO3)N1CCCn1ccnc1 (stereo not given)	none (no result: Peg3 promoter, MITF TRPM1 inh, LMP1 NFkB inh)
COC1=C(OC)C(=O)C(Sc2ccc3ccccc3c2)=CC1=O	Peg3 promoter 64.2, TWEAK-Fn14 inh 57.6, HIF-2a block 49.3
OC(c1ccc(Cl)c(F)c1)c1ncc(-c2cccc(C(F)(F)F)c2)[nH]1 (stereo not given)	none (no result: MITF TRPM1 inh, LMP1 NFkB inh)
Cc1cc(NC(=O)C2CCCCC2)nc2c1c(=O)oc1ccccc12	Peg3 promoter 51
Cc1c(C(=O)Nc2cccc(Cl)c2)oc2ccc(S(=O)(=O)N3CCC4(CC3)OCCO4)cc12	Peg3 promoter 58, TWEAK-Fn14 inh 62
COc1ccc2[nH]c(=O)cc(C(=O)O)c2c1	none
c1ccc(-c2onc(-c3ccco3)c2-c2ccc3[nH]ccc3c2)cc1	none
O=C(/C=C/c1ccc([N+](=O)[O-])cc1)Nc1ncc([N+](=O)[O-])s1	TWEAK-Fn14 inh 65.6
COC(=O)C1=CN(c2ccc(OC)cc2)C(N)=C(C#N)C1c1ccc(OC)cc1 (stereo not given)	none (no result: Peg3 promoter, TROY signal inh, TWEAK-Fn14 inh, MITF TRPM1 inh, LMP1 NFkB inh)
COc1ccc(-c2cnc(C(O)c3ccccc3)[nH]2)cc1 (stereo not given)	TROY signal inh 50.8 (no result: MITF TRPM1 inh, LMP1 NFkB inh)
O=C(c1ccccc1)C(CN1CCCCC1)c1ccccc1 (stereo not given)	Peg3 promoter 103, TWEAK-Fn14 inh 71, MITF TRPM1 inh 97, LMP1 NFkB inh 55
CCc1cccc(N=c2c([N+](=O)[O-])nn(-c3ccc4c(c3)OCCO4)n2O)c1	TROY signal inh 55.4
Cc1ccc2nc(-c3ccccc3)oc(=O)c2c1	TWEAK-Fn14 inh 107.8 (no result: MITF TRPM1 inh)
CCOC(=O)Cc1csc(N/N=C/c2ccc(Cl)cc2)n1	LMP1 NFkB inh 49
COc1cc(OC)c(C(=O)O/N=C(\N)c2ccccn2)cc1OC	none

Screens (PubChem)
